Source: PubChem (National Center for Advancing Translational Sciences (NCATS))
POLK inh: inhibitors of human DNA polymerase kappa | Q9UBT6 | purified Pol kappa, fluorescent DNA synthesis assay, 10 min | Potency, µM (titrated, usually from 107 µM), usual class: inhibitors | 400,000 tested, 0.53% active | AID 588579
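First, compounds were pin-transferred onto 10 nM Pol kappa. After 15 min at room temperature, substrate was added to 50 nM final. Fluorescence was then measured kinetically at 0 and 10 min.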
FEN1 inh: blocks human flap endonuclease 1; P39748; Recombinant FEN1 flap cleavage, fluorescence, 15 min; Potency, µM (series often up to 114 µM), most hits filed as inhibitors; 390,000 tested, 0.35% active; also: nearly all actives have a fitted effect of over 65% in size
Target sequence (P39748 whole entry, looked up): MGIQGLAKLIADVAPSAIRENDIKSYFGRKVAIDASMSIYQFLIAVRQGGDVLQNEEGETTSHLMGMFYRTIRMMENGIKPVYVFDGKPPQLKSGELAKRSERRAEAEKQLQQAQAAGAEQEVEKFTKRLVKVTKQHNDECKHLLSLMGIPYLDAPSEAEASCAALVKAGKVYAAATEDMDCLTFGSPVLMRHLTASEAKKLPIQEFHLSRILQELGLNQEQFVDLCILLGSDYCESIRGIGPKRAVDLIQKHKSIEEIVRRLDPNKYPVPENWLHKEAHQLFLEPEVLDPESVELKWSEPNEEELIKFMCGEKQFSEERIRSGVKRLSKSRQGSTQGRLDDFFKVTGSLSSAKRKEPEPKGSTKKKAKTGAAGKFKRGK
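Recombinant FEN1 (10 nM) was preincubated with pin-transferred compounds for 15 min at room temperature, then flap DNA substrate (50 nM final) was added. Plates were read at 0 and 15 min, and normalized concentration–response data were fitted to a four-parameter Hill equation.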
Pol beta inh: inhibitors of human DNA polymerase beta | Pol beta primer extension/strand displacement, fluorescence kinetic | Potency, µM (highest dose often 114 µM), usual class: inhibitors | 340,000 tested, 1.3% active | AID 485314
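Values derive from four-parameter Hill fits of normalized kinetic data: reads at 0 and 10 min following addition of 50 nM substrate to 10 nM Pol beta preincubated 15 min with compound.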
POLH inh: DNA polymerase eta (human) inhibition | recombinant Pol eta, fluorescent DNA replication assay | Potency, µM (titrated, usually from 114 µM), usual class: inhibitors | 390,000 tested, 1.2% active
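Pol eta (10 nM) was preincubated with compounds for 15 min at room temperature, after which fluorescent replication substrate (50 nM final) was added to start the reaction. Fluorescence was read kinetically at 0 and 10 min.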
POLI inh: inhibitors of human DNA polymerase iota; Q9UNA4; Pol iota fluorescent replication assay, 10 min; Potency, µM (series often up to 115 µM), most hits filed as inhibitors; 390,000 tested, 1% active
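Fluorescent replication assay read twice, at 0 min and 10 min after adding 50 nM (final) substrate. Enzyme (10 nM) and compounds were first incubated 15 min at room temperature; enzyme-free buffer wells were negative controls.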
WRN inhibitor: inhibitors of human WRN helicase; Q14191; WRN helicase unwinding, fluorescent forked duplex, kinetic; Potency, µM (titrated, usually from 114 µM), actives largely listed as inhibitors; 360,000 tested, 0.46% active; AID 651768; also: nearly all actives have a fitted effect of over 55% in size
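Enzyme (20 nM final) and test compound sit together 15 min at room temperature before substrate addition. Substrate is a single-forked duplex oligonucleotide (100 nM) labelled with fluorophore and quencher, with 2 mM ATP; helicase unwinding raises red fluorescence, read kinetically.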
Large screens that a line does not name were inactive; ! = repeats disagree. Most compounds without a hit are left out; they make up all but 2.4% or so of the library. Calls follow the shape of the dose curve; as a rule, active = well fitted curve in the direction sought with a large enough effect; inconclusive = small, poorly fitted or top-dose-only effect, or another doubt; inactive = no such curve, though single readings can be large; an effect the other way counts as inactive or inconclusive.

O=C(CCCN1C(=O)/C(=C/c2ccccc2)SC1=S)Nc1ccc(C(=O)O)c(O)c1	none
COc1ccc(-c2nnc(SCC(=O)N(C)Cc3ccccc3)o2)cc1OC	POLH inh 79.4µM (no result: WRN inhibitor)
CCCNC1=C(N(C(C)=O)c2cccc(F)c2)C(=O)c2ccccc2C1=O	POLI inh 79µM
CCC(CC)c1nnc(NC(=O)COc2ccc3c(C)cc(=O)oc3c2)s1	none
COc1cccc(N2CCN(C(=O)Cn3cnc4onc(-c5ccc(F)cc5)c4c3=O)CC2)c1	none (no result: WRN inhibitor)
O=C1c2ccccc2-c2onc3ccc(NCCCn4ccnc4)c1c23	POLK inh 20µM, FEN1 inh 16µM, Pol beta inh 25µM, POLH inh 79µM, POLI inh inconclusive, WRN inhibitor 32µM
CC1C2(C)OC(=N)C(C#N)(C(C)O2)C1(C#N)C#N (stereo not given)	POLI inh inconclusive, WRN inhibitor 79µM
N#Cc1c(N)n(-c2ccccc2N)c2nc3ccccc3nc12	FEN1 inh inconclusive, POLH inh inconclusive
COc1ccc(C(CC(=O)N2CCCC(C)C2)c2c(OC)cc(OC)c3c(-c4ccccc4)cc(=O)oc23)cc1 (stereo not given)	POLK inh 79.4µM, Pol beta inh 35.5µM, POLH inh 25.1µM, POLI inh 50.1µM, WRN inhibitor inconclusive
N#Cc1ccc(CN2CCCC3(CCN(S(=O)(=O)c4ccccc4)CC3)C2)cc1	none (no result: FEN1 inh, Pol beta inh, POLH inh, POLI inh, WRN inhibitor)
COc1ccc(CCNC(=O)CCCn2nc(C)c3sc4ccccc4c3c2=O)cc1OC	FEN1 inh 44.7µM, Pol beta inh 35.5µM (no result: WRN inhibitor)
Cc1ccc(Cn2c(=S)[nH]c3ccc(N4CCOCC4)cc3c2=O)o1	POLK inh inconclusive, FEN1 inh inconclusive, POLI inh 14µM, WRN inhibitor inconclusive
SCc1nc2ccccc2[nH]1	none (no result: Pol beta inh, POLH inh, WRN inhibitor)
COc1ccc(Cn2ccc3nc(C)c(C(=O)NCc4ccc(OC)cc4OC)cc3c2=O)cc1	none (no result: WRN inhibitor)
CC[N+]1(CC(=O)c2cccs2)CCCCC1	none (no result: Pol beta inh, POLH inh, WRN inhibitor)
CCCCCCCCCC(=O)O[C@H](CC(=O)O)C[N+](C)(C)C	none (no result: FEN1 inh, Pol beta inh, POLH inh, POLI inh, WRN inhibitor)
CCS(=O)(=O)C1=NN2C(=N)/C(=C\c3ccc(OC(=O)c4ccco4)c(OC)c3)C(=O)N=C2S1	POLH inh 79µM, POLI inh inconclusive
CC(C)C[C@H](NC(=O)[C@H](C)NC(=O)CNC(=O)[C@H](CCCCN)NC(=O)[C@H](CCCN=C(N)N)NC(=O)[C@H](C)NC(=O)[C@H](Cc1ccccc1)NC(=O)[C@@H](N)CCCN=C(N)N)C(=O)N[C@@H](CCCN=C(N)N)C(=O)N[C@@H](CCC(N)=O)C(=O)N[C@@H](CCCCN)C(=O)N[C@@H](CC(N)=O)C(=O)N[C@H](C(N)=O)C(C)C	none (no result: FEN1 inh, Pol beta inh, POLH inh, POLI inh, WRN inhibitor)
Cc1coc2c(C)c3oc(=O)c(CCC(=O)N(C)CC(=O)O)c(C)c3cc12	Pol beta inh 79µM, POLH inh 20µM
CCOC(=O)C1=C(C)NC(=S)NC1c1ccco1 (stereo not given)	POLK inh inconclusive, POLH inh inconclusive, POLI inh 22µM, WRN inhibitor inconclusive
COc1cc2c(cc1OC)-c1cc3ccc4c(c3c[n+]1CC2)OCO4	FEN1 inh inconclusive, Pol beta inh 40µM, POLH inh inconclusive, POLI inh 14µM
O=C(N/N=C/C=C\c1ccco1)c1cccs1	POLK inh inconclusive, Pol beta inh 22µM, POLH inh inconclusive, POLI inh 25µM
O=C(N/N=C/C=C\c1ccccc1[N+](=O)[O-])c1cccs1	none
O=C(NC1CC1)C1CCN(S(=O)(=O)c2cc(Cl)ccc2Cl)CC1	none
Fc1ccc(/C=N/Nc2nccnc2Cl)cc1	none
CCOC(=O)COc1ccc2c(C)c(CCN(CC)CC)c(=O)oc2c1Cl	none (no result: FEN1 inh, Pol beta inh, POLH inh, POLI inh, WRN inhibitor)
c1cc2c3c(cccc3c1)C(N1CCOCC1)=N2	none
COc1ccc(C(=O)/C(Br)=C/C(=O)O)cc1	none (no result: FEN1 inh, Pol beta inh, POLH inh, POLI inh, WRN inhibitor)
CN1C(=O)/C(=C/c2ccc(-c3ccccc3[N+](=O)[O-])o2)SC1=Nc1ccc(Cl)c(C(=O)O)c1	POLK inh inconclusive, FEN1 inh 44.7µM, Pol beta inh 14.1µM, POLH inh 20µM, POLI inh inconclusive, WRN inhibitor 56.2µM
CC1(C)C(=O)Nc2ccccc2N1C(=O)COC(=O)c1cccnc1Cl	POLH inh 50µM, POLI inh inconclusive (no result: Pol beta inh)
Nc1nc(SCC(=O)N2N=C3/C(=C/c4ccco4)CCCC3C2c2ccco2)n[nH]1 (stereo not given)	POLH inh inconclusive, POLI inh 45µM
CCOc1ccc(CCNC(=O)CCCn2c(=O)c3cccn3c3ccccc32)cc1	none (no result: WRN inhibitor)
Cc1c(C(=O)Nc2ccccc2)cn2c(nc3ccccc32)c1C#N	none
CCN(CC)/[N+]([O-])=N/OCOC(=O)C(C)c1ccc2cc(OC(C)=O)ccc2c1 (stereo not given)	none (no result: Pol beta inh, POLH inh, WRN inhibitor)
CCCN(Cc1cccs1)C(=O)Nc1cc(Cl)ccc1C	none (no result: WRN inhibitor)
C=CCOc1ccc(/C=C2\C(=N)N3N=C(S(=O)(=O)CC)SC3=NC2=O)cc1OC	POLH inh 40µM, POLI inh inconclusive
COc1ccc(OC)c(NC(=O)Cn2cc(C(=O)c3cccs3)c3ccccc32)c1	Pol beta inh inconclusive (no result: WRN inhibitor)
Cc1nc2ccccc2n1CCc1nc2c3ccccc3nc(SCC(=O)Nc3ccc(C(C)C)cc3)n2n1	POLI inh inconclusive (no result: WRN inhibitor)
Cc1ccc(Cl)cc1N1CCN(c2nc3ccccc3c3nc(-c4cccnc4)nn23)CC1	none (no result: WRN inhibitor)
Nc1ccc2nc3c(=O)n(CCc4ccccc4)c(=O)[nH]c3nc2c1	FEN1 inh inconclusive, Pol beta inh inconclusive
C=C(C)C1CC=C(C)/C(=N/NC(=O)CNc2ccc(OCC)cc2)C1 (stereo not given)	POLI inh 89.1µM
Cc1coc2cc3oc(=O)c(CC(=O)N(C)CC(=O)O)c(C)c3cc12	none
Cc1cc(=O)c(C(=O)N[C@@H](C(=O)N[C@@H]2C(=O)N3C(C(=O)O)=C(CSc4nnnn4C)CS[C@H]23)c2ccc(O)cc2)c[nH]1	none (no result: FEN1 inh, Pol beta inh, POLH inh, POLI inh, WRN inhibitor)
COc1ccccc1-c1nnc2sc(-c3ccc(N(C)C)cc3)nn12	none
Cc1ccc(NC(=O)CN2C(=O)c3ccccc3Sc3ccc(C(=O)N4CCCC4)cc32)cc1	Pol beta inh inconclusive, POLH inh inconclusive, POLI inh 71µM (no result: WRN inhibitor)
Cc1ccc(-c2nc(CS(=O)(=O)CC(=O)N3CCN(c4cccc(C)c4C)CC3)c(C)o2)cc1	none (no result: WRN inhibitor)
CC(=O)c1c(C)[nH]c(C(=O)COc2ccc3ccc(=O)oc3c2)c1C	POLH inh 35µM, POLI inh inconclusive (no result: Pol beta inh)
CC(=O)Nc1ccc(S(=O)(=O)Nc2nc3nc(-c4ccccc4)cc(-c4ccccc4)n3n2)cc1	POLK inh 79µM, POLI inh inconclusive
Cc1ccc(NC(=O)CN2C(=O)CCc3ccccc32)cc1C	Pol beta inh 22µM, POLI inh inconclusive (no result: WRN inhibitor)
COc1cc(/C=C2\SC(=S)N(CC(=O)O)C2=O)ccc1OC(=O)c1ccco1	none
N=c1c(C(=O)NCc2ccccc2)cc2c(=O)n3ccccc3nc2n1Cc1ccco1	Pol beta inh inconclusive, POLH inh inconclusive
CC1C(=O)N(Cc2cn(Cc3ccco3)nn2)CCS(=O)(=O)N1Cc1ccc(-c2cccnc2)cc1 (stereo not given)	WRN inhibitor 50µM (no result: POLK inh, FEN1 inh, Pol beta inh, POLH inh, POLI inh)
NC(=O)CSc1nnc(NC(=O)C2CC(=O)N(c3ccc(F)cc3)C2)s1 (stereo not given)	POLH inh 50µM
COc1cc(SC#N)ccc1N=Cc1c(C)[nH]n(-c2cccc3ccccc23)c1=O	POLI inh 12.6µM, WRN inhibitor inconclusive
